Measured values as given in PubChem BioAssay (EPA / NIEHS).
Calls of active or inactive are those of the source. Rule for the calls: active = hit-call score of the fitted dose curve at least 0.9, where 1 is the maximum; inactive = score below 0.9.

Tests used:
[1] = ATG_GLI_CIS: Attagene CIS-FACTORIAL HepG2 Assay for human Zinc Finger Protein GLI1 (AID 2282945); details: HepG2, Attagene cis-factorial reporter mRNA, GLI element; actives raise or lower the signal
Method in brief: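 Bidirectional curve fits relative to DMSO, using reporter mRNA levels from RT-PCR plus capillary electrophoresis. Cells were HepG2 transiently carrying cis-regulated reporter constructs, harvested 24 h after dosing.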

[2] = ATG_ISRE_CIS: Attagene CIS-FACTORIAL HepG2 Assay for human Interferon Regulatory Factor 1 (IRF1) binding to an Interferon-Stimulated Response Element (ISRE) (AID 2282948); details: HepG2 ISRE cis-reporter (Attagene), mRNA transcription readout; actives raise or lower the signal
Method in brief: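 Endogenous transcription factor activity read as reporter transcript abundance via RT-PCR and capillary electrophoresis. HepG2 cells transiently transfected, 24 h chemical exposure. Gain or loss fitted against DMSO baseline.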

[3] = ATG_M_32_CIS: Attagene CIS-FACTORIAL HepG2 Assay for M32 Transcription Factor (Internal Marker) (AID 2282949); details: HepG2 Attagene cis-factorial M32 reporter, mRNA; actives raise or lower the signal;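 note: background control marker of the multiplexed CIS panel rather than a real target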
Method in brief: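 HepG2 transfectants (cis-regulated reporter transcription units) dosed 24 h. Reporter mRNA by RT-PCR plus CE, analysed as gain or loss relative to DMSO.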

[4] = ATG_M_06_CIS: Attagene CIS-FACTORIAL HepG2 Assay for M06 Transcription Factor (Internal Marker) (AID 2282950); details: HepG2 Attagene CIS-FACTORIAL M06 internal marker reporter; actives raise or lower the signal
Method in brief: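 HepG2 cells transiently transfected with cis-regulated multiple reporter transcription units were exposed to chemical for 24 h; reporter mRNA was quantified by RT-PCR, 6-FAM primer labelling, HpaI digestion and capillary electrophoresis, fitted bidirectionally against DMSO.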

[5] = molecular target: Hypoxia-inducible factor 1-alpha (Homo sapiens) (UniProt Q16665); test: ATG_HIF1a_CIS: Attagene CIS-FACTORIAL HepG2 Assay for human Hypoxia Inducible Factor 1 (HIF1A) (AID 2282951); details: HepG2 Attagene cis-factorial HIF1a reporter transcription; actives raise or lower the signal
Method in brief: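 HepG2 cells transiently transfected with multiple cis-regulated reporter transcription units measure endogenous transcription factor activity. After 24 h exposure, reporter mRNA is quantified by RT-PCR with 6-FAM labelling, HpaI digestion and capillary electrophoresis. Bidirectional fitting against DMSO.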

[6] = molecular target: Heat shock factor protein 1 (Homo sapiens) (UniProt Q00613); test: ATG_HSE_CIS: Attagene CIS-FACTORIAL HepG2 Assay for human Heat Shock Transcription Factor 1 (HSE) (AID 2282953); details: HepG2 HSE cis-reporter, Attagene RNA transcription; actives raise or lower the signal
Method in brief: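 HepG2 cells transiently transfected with multiple reporter transcription units under cis-regulatory promoter control, measuring endogenous transcription factor activity. After 24 h chemical exposure, reporter mRNA quantified by RT-PCR, fluorescent labelling, HpaI digestion and capillary electrophoresis; bidirectional fit versus DMSO.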

[7] = ATG_MRE_CIS: Attagene CIS-FACTORIAL HepG2 Assay for human Metal Responsive Element (MRE) (AID 2282954); details: HepG2 MRE cis-reporter transcription, Attagene multiplex; actives raise or lower the signal
Method in brief: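 Endogenous MRE-dependent transcription read as reporter mRNA in transiently transfected human HepG2 cells at 24 h. RNA reverse-transcribed, PCR-amplified, labelled and resolved by capillary electrophoresis; gain or loss relative to DMSO.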

[8] = ATG_PBREM_CIS: Attagene CIS-FACTORIAL HepG2 Assay for human Phenobarbital-responsive Enhancer Module (PBREM) (AID 2282955); details: HepG2 PBREM cis-reporter, Attagene multiplexed transcription; actives raise or lower the signal
Method in brief: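 HepG2 cells transiently transfected with multiple cis-regulated reporter units measure endogenous transcription factor activity; 24 h compound exposure. Reporter mRNA quantified by RT-PCR, fluorescent labelling, HpaI digestion and capillary electrophoresis; bidirectional fit versus DMSO.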

[9] = molecular target: Paired box protein Pax-6 (Homo sapiens) (UniProt P26367); test: ATG_Pax6_CIS: Attagene CIS-FACTORIAL HepG2 Assay for human Paired Box 6 (PAX6) (AID 2282956); details: HepG2 CIS-FACTORIAL PAX6 reporter transcription, RNA readout; actives raise or lower the signal
Method in brief: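 Read-out is reporter transcript level, measured by RT-PCR with fluorescent primer extension and capillary electrophoresis after 24 h dosing of transfected HepG2 cells. Activity in either direction fitted relative to DMSO control.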

[10] = ATG_PXRE_CIS: Attagene CIS-FACTORIAL HepG2 Assay for human Pregnane X Receptor Element (PXRE) (AID 2282957); details: HepG2 Attagene CIS-FACTORIAL PXRE reporter, mRNA; actives raise or lower the signal
Method in brief: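 Fluorescent capillary electrophoresis of amplified reporter cDNA gave the signal, collected 24 h after dosing HepG2 cells that held transfected cis-element reporter constructs.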

[11] = molecular target: Transcription factor Sp1 (Homo sapiens) (UniProt P08047); test: ATG_Sp1_CIS: Attagene CIS-FACTORIAL HepG2 Assay for human Specificity Protein 1 (Sp1) (AID 2282961); details: HepG2 Sp1 cis-reporter transcription, actives raise or lower the signal
Method in brief: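 HepG2 cells transiently transfected with multiplexed cis-regulated reporter constructs, chemical exposure 24 h. Reporter mRNA quantified by RT-PCR with capillary electrophoresis; bidirectional fit relative to DMSO.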

[12] = ATG_SREBP_CIS: Attagene CIS-FACTORIAL HepG2 Assay for human Sterol Regulatory Element Binding (SREBP) (AID 2282962); details: HepG2 Attagene cis-factorial SREBP reporter, mRNA; actives raise or lower the signal
Method in brief: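 Endogenous SREBP activity read as cis-element-driven reporter transcript in transiently transfected HepG2, 24 h post-dosing; quantified via RT-PCR plus capillary electrophoresis of fluorescent fragments. Gain or loss of signal fitted relative to DMSO baseline.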

[13] = molecular target: Signal transducer and activator of transcription 3 (Homo sapiens) (UniProt P40763); test: ATG_STAT3_CIS: Attagene CIS-FACTORIAL HepG2 Assay for human Signal Transducer and Activator of Transcription 3 (STAT3) (AID 2282963); details: HepG2, Attagene cis-factorial STAT3 reporter transcription; actives raise or lower the signal
Method in brief: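 Readout is reporter transcript quantified by RT-PCR and capillary electrophoresis, with 6-FAM primer extension and HpaI digestion. Total RNA is taken 24 h after dosing transiently transfected HepG2 carrying cis-regulated reporter units. Bidirectional fit against DMSO.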

[14] = ATG_PPRE_CIS: Attagene CIS-FACTORIAL HepG2 Assay for human Peroxisome Proliferator-activated Response Element (PPRE) (AID 2282958); details: HepG2 PPRE cis-element reporter, Attagene transcription factor profiling; actives raise or lower the signal
Method in brief: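 HepG2 cells are transiently transfected with multiplexed cis-promoter reporter units to report endogenous PPAR activity. After 24 h dosing, reporter mRNA is read by RT-PCR and capillary electrophoresis. Fitting is bidirectional against DMSO.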

[15] = ATG_RORE_CIS: Attagene CIS-FACTORIAL HepG2 Assay for human RAR-related Orphan Receptor Element (RORE) (AID 2282959); details: HepG2 Attagene cis-factorial RORE reporter, mRNA; actives raise or lower the signal
Method in brief: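 HepG2 cells carrying transiently transfected cis-regulated reporter units; RORE-driven reporter mRNA quantified 24 h post-dosing by RT-PCR, 6-FAM primer extension, HpaI digestion and capillary electrophoresis. Bidirectional fit versus DMSO.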

[16] = ATG_TA_CIS: Attagene CIS-FACTORIAL HepG2 Assay for human TA Basal Promoter (AID 2282964); details: HepG2 Attagene CIS-factorial TA basal promoter reporter; actives raise or lower the signal
Method in brief: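 HepG2 cells transiently transfected with multiplexed cis-promoter reporter units, dosed 24 h. Reporter mRNA measured by RT-PCR, 6-FAM labelling, HpaI digestion and capillary electrophoresis; bidirectional fit versus DMSO baseline, serving as background control.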

[17] = molecular target: Hepatocyte nuclear factor 6 (Homo sapiens) (UniProt Q9UBC0); test: ATG_HNF6_CIS: Attagene CIS-FACTORIAL HepG2 Assay for human Hepatocyte Nuclear Factor 6 (HNF6) (AID 2282952); details: HepG2 Attagene cis-factorial HNF6 reporter transcription; actives raise or lower the signal
Method in brief: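 Activity values derive from bidirectional fitting against DMSO of reporter mRNA levels, measured by capillary electrophoresis of labelled RT-PCR products from HepG2 cells exposed 24 h.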

[18] = ATG_Sox_CIS: Attagene CIS-FACTORIAL HepG2 Assay for human SRY-box transcription factor (SOX) (AID 2282960); details: HepG2 Attagene cis-factorial SOX reporter, mRNA; actives raise or lower the signal
Method in brief: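 HepG2 cells transiently transfected with multiple cis-regulated reporter units, then dosed for 24 h. Reporter mRNA quantified by RT-PCR, fluorescent labelling, HpaI digestion and capillary electrophoresis; bidirectional fit versus DMSO.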

Measured: AC50

Chain of Hypoxia-inducible factor 1-alpha (Homo sapiens) (Q16665 whole entry, looked up): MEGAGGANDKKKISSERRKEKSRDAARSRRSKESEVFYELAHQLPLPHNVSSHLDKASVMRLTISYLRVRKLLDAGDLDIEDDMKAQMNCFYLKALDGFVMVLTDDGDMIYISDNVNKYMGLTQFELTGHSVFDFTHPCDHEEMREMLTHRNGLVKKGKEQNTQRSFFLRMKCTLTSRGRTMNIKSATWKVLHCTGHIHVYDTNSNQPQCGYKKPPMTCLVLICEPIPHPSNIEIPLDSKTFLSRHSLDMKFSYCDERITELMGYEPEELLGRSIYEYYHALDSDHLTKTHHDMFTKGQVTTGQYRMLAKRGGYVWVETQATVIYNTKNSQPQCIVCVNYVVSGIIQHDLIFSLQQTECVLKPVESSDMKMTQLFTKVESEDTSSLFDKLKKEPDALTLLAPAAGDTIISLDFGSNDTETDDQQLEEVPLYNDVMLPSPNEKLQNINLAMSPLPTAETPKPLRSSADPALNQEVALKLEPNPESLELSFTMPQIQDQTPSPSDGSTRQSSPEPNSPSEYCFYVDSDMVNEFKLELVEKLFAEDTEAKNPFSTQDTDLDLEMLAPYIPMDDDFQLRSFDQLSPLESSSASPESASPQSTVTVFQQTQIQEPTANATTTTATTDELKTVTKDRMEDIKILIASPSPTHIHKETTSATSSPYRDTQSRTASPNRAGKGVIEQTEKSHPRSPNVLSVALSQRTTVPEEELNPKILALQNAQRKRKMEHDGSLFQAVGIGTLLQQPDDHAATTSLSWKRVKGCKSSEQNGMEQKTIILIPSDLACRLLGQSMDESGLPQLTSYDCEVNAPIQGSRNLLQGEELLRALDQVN
Chain of Heat shock factor protein 1 (Homo sapiens) (Q00613 whole entry, looked up): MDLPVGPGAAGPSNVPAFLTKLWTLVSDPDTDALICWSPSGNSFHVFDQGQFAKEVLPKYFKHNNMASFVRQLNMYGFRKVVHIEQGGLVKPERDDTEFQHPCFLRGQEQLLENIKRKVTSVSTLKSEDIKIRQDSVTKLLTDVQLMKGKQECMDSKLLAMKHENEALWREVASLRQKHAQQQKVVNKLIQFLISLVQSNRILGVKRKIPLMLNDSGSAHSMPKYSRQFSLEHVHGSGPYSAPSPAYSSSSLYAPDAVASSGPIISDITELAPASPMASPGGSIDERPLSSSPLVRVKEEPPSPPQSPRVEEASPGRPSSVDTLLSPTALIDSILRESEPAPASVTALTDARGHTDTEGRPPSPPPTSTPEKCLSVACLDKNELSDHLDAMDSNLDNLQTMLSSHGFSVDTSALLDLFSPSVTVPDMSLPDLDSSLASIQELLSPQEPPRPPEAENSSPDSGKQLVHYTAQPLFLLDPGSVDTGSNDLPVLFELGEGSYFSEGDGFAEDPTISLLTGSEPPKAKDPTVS
Chain of Hepatocyte nuclear factor 6 (Homo sapiens) (Q9UBC0 whole entry, looked up): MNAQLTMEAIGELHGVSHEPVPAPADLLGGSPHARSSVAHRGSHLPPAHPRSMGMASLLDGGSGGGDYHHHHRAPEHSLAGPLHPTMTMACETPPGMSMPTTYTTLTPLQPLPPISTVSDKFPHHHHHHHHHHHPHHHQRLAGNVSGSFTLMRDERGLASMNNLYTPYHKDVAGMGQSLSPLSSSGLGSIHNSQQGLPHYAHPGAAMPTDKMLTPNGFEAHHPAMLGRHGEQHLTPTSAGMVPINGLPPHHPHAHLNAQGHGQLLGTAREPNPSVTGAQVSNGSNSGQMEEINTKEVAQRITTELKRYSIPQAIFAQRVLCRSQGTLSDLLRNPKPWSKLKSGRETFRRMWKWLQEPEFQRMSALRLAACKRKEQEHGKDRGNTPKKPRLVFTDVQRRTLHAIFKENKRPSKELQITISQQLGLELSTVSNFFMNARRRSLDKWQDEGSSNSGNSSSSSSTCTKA
Chain of Transcription factor Sp1 (Homo sapiens) (P08047 whole entry, looked up): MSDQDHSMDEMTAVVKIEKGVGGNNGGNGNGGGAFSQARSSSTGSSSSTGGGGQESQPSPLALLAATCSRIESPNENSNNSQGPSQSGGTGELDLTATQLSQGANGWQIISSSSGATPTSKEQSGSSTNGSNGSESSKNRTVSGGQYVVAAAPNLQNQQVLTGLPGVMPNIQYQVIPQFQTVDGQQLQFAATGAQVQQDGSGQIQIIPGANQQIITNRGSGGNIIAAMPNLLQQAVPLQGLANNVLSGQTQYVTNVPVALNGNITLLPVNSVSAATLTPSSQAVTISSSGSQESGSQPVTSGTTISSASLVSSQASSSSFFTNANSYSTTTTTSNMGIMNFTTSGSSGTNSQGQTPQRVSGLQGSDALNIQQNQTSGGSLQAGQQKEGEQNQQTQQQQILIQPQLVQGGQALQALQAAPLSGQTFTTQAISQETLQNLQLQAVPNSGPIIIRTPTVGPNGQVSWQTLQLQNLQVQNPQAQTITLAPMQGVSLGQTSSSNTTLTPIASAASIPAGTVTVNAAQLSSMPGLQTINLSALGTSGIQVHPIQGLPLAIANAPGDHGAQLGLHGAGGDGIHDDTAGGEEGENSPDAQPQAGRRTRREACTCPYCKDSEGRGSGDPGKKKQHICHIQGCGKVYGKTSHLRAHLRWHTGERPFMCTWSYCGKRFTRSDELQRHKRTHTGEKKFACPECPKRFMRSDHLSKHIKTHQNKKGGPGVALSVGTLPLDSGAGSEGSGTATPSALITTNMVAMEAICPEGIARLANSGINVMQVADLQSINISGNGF
Chain of Paired box protein Pax-6 (Homo sapiens) (P26367 whole entry, looked up): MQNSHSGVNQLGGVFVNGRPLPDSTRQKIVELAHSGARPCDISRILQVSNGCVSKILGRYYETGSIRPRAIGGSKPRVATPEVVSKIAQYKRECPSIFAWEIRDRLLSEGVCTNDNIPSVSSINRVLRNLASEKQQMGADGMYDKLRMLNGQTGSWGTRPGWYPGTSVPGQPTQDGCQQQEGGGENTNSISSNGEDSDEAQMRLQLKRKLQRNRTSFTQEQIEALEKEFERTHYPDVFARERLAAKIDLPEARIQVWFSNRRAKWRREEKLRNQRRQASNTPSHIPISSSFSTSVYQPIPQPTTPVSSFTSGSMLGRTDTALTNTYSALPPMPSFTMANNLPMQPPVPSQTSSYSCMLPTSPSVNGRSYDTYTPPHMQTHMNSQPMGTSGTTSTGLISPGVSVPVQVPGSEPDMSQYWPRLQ
Chain of Signal transducer and activator of transcription 3 (Homo sapiens) (P40763 whole entry, looked up): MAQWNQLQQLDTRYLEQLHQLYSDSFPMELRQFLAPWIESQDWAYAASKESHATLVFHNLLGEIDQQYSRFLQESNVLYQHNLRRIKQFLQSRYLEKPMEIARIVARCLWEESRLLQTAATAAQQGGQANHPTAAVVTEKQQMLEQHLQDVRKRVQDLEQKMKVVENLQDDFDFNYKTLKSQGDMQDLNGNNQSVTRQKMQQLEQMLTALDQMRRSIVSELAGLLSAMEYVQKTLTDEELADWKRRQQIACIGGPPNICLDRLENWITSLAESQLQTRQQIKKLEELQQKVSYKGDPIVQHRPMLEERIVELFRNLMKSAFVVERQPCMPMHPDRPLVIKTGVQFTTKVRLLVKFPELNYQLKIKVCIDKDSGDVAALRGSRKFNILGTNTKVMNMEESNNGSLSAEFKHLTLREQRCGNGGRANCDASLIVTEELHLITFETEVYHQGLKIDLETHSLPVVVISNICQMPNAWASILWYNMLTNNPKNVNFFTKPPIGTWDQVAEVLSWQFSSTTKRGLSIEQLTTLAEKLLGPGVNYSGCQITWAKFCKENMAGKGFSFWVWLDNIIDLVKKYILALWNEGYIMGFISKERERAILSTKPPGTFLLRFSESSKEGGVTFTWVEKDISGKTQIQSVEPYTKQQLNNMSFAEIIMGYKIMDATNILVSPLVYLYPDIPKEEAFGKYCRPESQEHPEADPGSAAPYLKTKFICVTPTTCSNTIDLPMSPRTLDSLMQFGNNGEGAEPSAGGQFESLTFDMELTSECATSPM

CC(=O)CCC=C(C)CCC=C(C)C
active: [10] 6.98 µM
not listed: [14] | [15] | [16] | [17] | [18]
inactive: all other assays above

CCC(=O)OC(C)(C)C1CC=C(C)CC1 (stereo unspecified)
active: [10] 27.4 µM
not listed: [17] | [18]
inactive: all other assays above

CCCCCCOc1ccc(O)cc1
active: [6] 11.3 µM | [7] 47.7 µM | [10] 5.85 µM | [16] 39.2 µM
not listed: [9]
inactive: all other assays above

CC1=CCC(=C(C)C)CC1
active: [10] 5.48 µM
not listed: [14] | [15] | [16]
inactive: all other assays above

NC(=O)NC(N)=O
not listed: [4] | [15] | [16] | [18]
inactive: all other assays above

[O-]/[N+](=N\O)c1ccccc1
active: [10] 26.6 µM
not listed: [5] | [15]
inactive: all other assays above
